Screening data as filed in PubChem BioAssay.
FECH block – blocks human mitochondrial ferrochelatase activity | P22830 | purified FECH, Ni-mesoporphyrin absorbance 550 nm | calls only at 10 µM (by protocol) | 20,000 tested, 3.3% active | AID 1671448;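 active = enzyme reaction rate more than 3 SD below the solvent-only control wells on the same plate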;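 note: lower slope than DMSO wells means FECH inhibition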
Target sequence (P22830 whole entry, looked up): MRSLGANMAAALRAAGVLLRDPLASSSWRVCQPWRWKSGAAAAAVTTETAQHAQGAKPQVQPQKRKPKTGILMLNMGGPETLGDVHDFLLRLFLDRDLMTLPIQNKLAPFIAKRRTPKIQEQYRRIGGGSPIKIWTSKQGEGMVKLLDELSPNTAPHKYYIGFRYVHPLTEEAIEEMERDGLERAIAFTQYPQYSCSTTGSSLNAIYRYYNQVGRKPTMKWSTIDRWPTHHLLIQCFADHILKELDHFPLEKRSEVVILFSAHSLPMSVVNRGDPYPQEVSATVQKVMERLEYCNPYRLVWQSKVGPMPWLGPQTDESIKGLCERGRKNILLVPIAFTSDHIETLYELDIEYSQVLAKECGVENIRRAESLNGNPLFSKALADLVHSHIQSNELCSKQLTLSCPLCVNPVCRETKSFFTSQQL
Calls only; - = inactive; + = active, no number. The sample as a whole holds a higher share of hits than the screen did.

SMILES	FECH block
O=C(NCCn1ccnc1)c1cn(CC2CCCNC2)nn1 (stereo not drawn)	-
CCc1ccc2c(c1)-c1ccccc1S(=O)(=O)N2CC(=O)Nc1ccccc1OC	-
CCN1CCN(C(=O)CN2c3ccc(C(C)C)cc3-c3ccccc3S2(=O)=O)CC1	+
COc1cc(OC)c(NC(=O)CN2CCCN(Cc3ccccc3)S2(=O)=O)cc1Cl	+
CN1CCCC(CN(C)C(=O)c2ccccc2-c2ccccc2)C1 (stereo not drawn)	-
Cc1ccccc1NS(=O)(=O)c1cc(N2C(=O)CCS2(=O)=O)ccc1C	+
COc1ccc(CNC(=O)CN2C(=O)CC(c3ccc(Br)s3)=Nc3ccccc32)cc1	-
CC(=O)NCC1=CCCN(CC(=O)N2C[C@@H](C)O[C@@H](C)C2)C1	-
C/C(=C\c1ccccc1)c1c(-c2ccccc2)ncn1CC(O)CO (stereo not drawn)	-
Cc1ccc(NC(=O)CN2CCN(Cc3ccc(F)cc3Cl)S2(=O)=O)cc1C	-
COCc1nc2cccnc2n1C1CCN(S(=O)(=O)c2ccc(NC(C)=O)cc2)CC1	+
C=CCN(Cc1ccccc1C)Cc1cccnc1NC	-
Cc1cccc(CN2CCCN(CC(=O)Nc3cc(C)cc(C)c3)S2(=O)=O)c1	+
CCCN(Cc1cccnc1)C(=O)CC1CNCCO1 (stereo not drawn)	-
CCc1ccc2c(c1)-c1ccccc1S(=O)(=O)N2CC(=O)N1CCN(c2ccccc2)CC1	-
CCOC(=O)CCc1c(C)nc2nc(CNc3ccccc3Cl)[nH]n2c1=O	-
O=c1cc(CN2CCCCC2)nc2nc(NCc3ccc(F)cc3)[nH]n12	-
CN1C(=O)c2ccccc2Sc2cc(-c3noc(CNC(=O)c4ccccc4)n3)ccc21	+
O=C(Nc1nc2n(n1)C(c1c(F)cccc1Cl)C=C(c1ccc(Cl)cc1)N2)c1cccnc1 (stereo not drawn)	+
CCOC(=O)c1cc2n(n1)CC(C)(C(=O)NCCC(C)C)N(c1cc(OC)cc(OC)c1)C2=O (stereo not drawn)	-
Cc1ccc(C2=CC(c3ccc(F)cc3)n3nc(NC(=O)c4ccccc4)nc3N2)cc1 (stereo not drawn)	-
c1cncc(CN(Cc2ccsc2)Cc2cccc3c2OCO3)c1	-
Cc1ncc(CO)c2cc(C3=NS(=O)(=O)c4ccccc4N3)c(=O)oc12	+
CCC(=O)Nc1cccc(C(=O)NCc2sc(C)nc2CC)c1	+
c1ccc(Cc2n[nH]c(Cn3nc4ccccc4n3)n2)cc1	-
SMILES	FECH block
Cc1ccc(CN2CCCN(CC(=O)Nc3cccc(Cl)c3)S2(=O)=O)cc1	-
COc1ccccc1C(=O)Nc1cc(C)nn1-c1ncnc2c1cnn2-c1cccc(Cl)c1	-
Cc1ccc2[nH]c(C(=O)N3CC[C@@H](c4ccc(F)cc4)[C@H](O)C3)cc2c1	-
Cc1ccc(-c2nc3cccnc3n2CCNS(=O)(=O)c2cccc(Cl)c2)cc1	+
Cc1nccn1CC1CCCN(CCCc2ccccc2)C1 (stereo not drawn)	-
COc1ccc(S(=O)(=O)N2CCN(Cc3nc4cccnc4n3-c3ccccc3)CC2)cc1OC	+
COc1cc2c(=O)n(Cc3ccc(C(=O)NC(C)C)cc3)c(=O)n(CC(=O)NC(C)C)c2cc1OC	-
CC(C)c1nc(N2CCN(Cc3ccc(-n4ccnc4)cc3)CC2)no1	-
COc1ccc(Nc2nc(NCC3CCCO3)nc3c2cnn3-c2ccccc2)cc1 (stereo not drawn)	-
Cc1cc(Nc2ccc(OC(=O)c3cccc(N(C)C)c3)cc2)n2nc(-c3cccnc3)nc2n1	-
COc1cccc(NCc2nc3nc4c(c(=O)n3[nH]2)CCC4)c1	+
Fc1ccc(CNc2nc(Nc3ccc(F)cc3)c3cnn(-c4ccccc4)c3n2)cc1	-
CN(C)C(=O)c1cncc(N2CC[C@@H](c3ccc4ccccc4c3)[C@H](O)C2)n1	-
CC(C)(C)c1ccc(-c2nc3nc(CNc4ccc(F)cc4)cc(=O)n3[nH]2)cc1	+
CN(CCNC(=O)C1CCN(c2ncnc3c2nc2n3CCCCC2)CC1)Cc1ccccc1	+
Cc1ccc(N(Cc2nc3nc(C)cc(C)n3n2)S(C)(=O)=O)cc1	-
O=C(CCn1cnc2onc(-c3cc(F)cc(F)c3)c2c1=O)NCCc1cccs1	-
COc1ccc(CN2CCCN(CC(=O)Nc3ccccc3F)S2(=O)=O)cc1	-
CCc1ccc2c(c1)-c1ccccc1S(=O)(=O)N2CC(=O)Nc1ccccc1Oc1ccccc1	-
Cc1ccc2c(c1)c(CNC(=O)[C@H](N)CC(C)C)nn2C	-
COc1cccc(OCC(=O)Nc2cc(C)nn2-c2ncnc3c2cnn3-c2cccc(C)c2C)c1	-
COc1ccc(-c2ncc3c(=O)n(Cc4cccc(C)c4)c(=O)n(C)c3n2)cc1	-
CN(Cc1ccc(-c2nc(-c3cccnc3)cc(=O)[nH]2)cc1)Cc1ccsc1	-
O=C(CN1CCN(Cc2ccccc2)S1(=O)=O)Nc1cccc(Cl)c1	-
COC(=O)CC1=CC(=O)N(CC(=O)Nc2cccc(C(F)(F)F)c2)c2ccccc2N1	-
SMILES	FECH block
Cn1c(=O)n(Cc2ccccc2F)c(=O)c2cnc(-c3cccs3)nc21	-
COc1ccc(N2C(=O)CCS2(=O)=O)cc1S(=O)(=O)NCc1ccc(C)cc1	-
CCCn1c(CNS(=O)(=O)c2cccc(Cl)c2)nc2cccnc21	-
Cc1ccc(-c2ncc3c(=O)n(Cc4cccc(Cl)c4)c(=O)n(C)c3n2)cc1	-
CCn1c(C2CCCN(S(=O)(=O)N3CCCC3)C2)n[nH]c1=O (stereo not drawn)	-
CCCNCc1cc(=O)n2[nH]c(NCc3ccc(Cl)cc3)nc2n1	-
Cc1cc(C)cc(C(=O)NCCn2c(C(F)(F)F)nc3cccnc32)c1	-
CCOc1ccccc1-c1nc(C(N)=O)c2c(n1)n(-c1ccc(C)c(C)c1)c(=O)n2CC	-
O=C1CCCCN1CCc1nc(C2(c3ccc(F)cc3)CCOC2)no1 (stereo not drawn)	-
O=C1CCS(=O)(=O)N1c1ccc(S(=O)(=O)NCc2ccccc2F)cc1	-
COc1ccc(CCNC(=O)C2CCCN2c2nnc(N3CCCCC3=O)s2)cc1OC (stereo not drawn)	-
Cc1c(CNCCc2nc3ccc(F)cc3[nH]2)c2ccccc2n1CC(N)=O	-
Cc1cccc(NC(=O)CN2CCN(Cc3ccc(F)cc3Cl)S2(=O)=O)c1	+
O=C1CC(=O)Nc2cc(S(=O)(=O)N3CCCCC3)ccc2N1	-
COc1cc(OC)cc(C(=O)Nc2ccccc2Sc2c(C)c(C)nc3nc(-c4ccccc4)nn23)c1	-
CCCC(=O)Nc1cc(C)nn1-c1ncnc2c1cnn2-c1cccc(Cl)c1	-
CCc1ccc(NC(=O)Nc2ccc(Sc3cc(CC)nc4nc(C)nn34)cc2)cc1	-
CCN(CC)c1ncc(NS(=O)(=O)c2ccc(C(C)C)cc2)cc1C(=O)O	-
CCc1cccc(NC(=O)C2CCN(c3ccc(-c4cccs4)nn3)CC2)c1	-
Cn1c(=O)c(C(=O)NCc2ccc(F)cc2)nc2ccccc21	-
CC(C)c1nc(CCNc2ncnc3c2CCNC3)no1	-
Cc1ccc(CNc2nc(Nc3cc(C)cc(C)c3)c3cnn(-c4ccccc4)c3n2)cc1	-
Cc1cc(N2CCCCC2)nc(N2CCN(S(=O)(=O)c3ccccc3)CC2)n1	-
O=S(=O)(NCCn1c(-c2ccccc2)nc2cccnc21)c1cccc(Cl)c1	-
